# Peg3 imprint: induces erasure of genomic imprints in mouse ES cells; mouse ES Peg3-LacZ reporter, beta-gal luminescence, 40 h; Potency, µM (highest dose often 60.7 µM), without a hit: at the highest dose activity change, positive = activation, most hits filed as activators; 0.02% of 110,000 active; AID 1948; note: potency is the fitted concentration of half-maximal effect
#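 Imprint erasure is scored as LacZ activity from the silenced maternal Peg3 allele in feeder-free female ES cells cultured 40 h with LIF. Luminescence is normalized to in-plate negative controls and fitted to the Hill equation.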
# Epigenetic mod: epigenetic GFP locus derepression in mouse cells; mouse C127i GFP locus derepression, cytometry, 30 h; Potency, µM (series often up to 46.1 µM), inactives show top-dose GFP derepression (activation); 0.09% of 68,000 active; note: % of control where 0% means no effect
#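 Derepression screen: silenced CMV-GFP reporter in murine C127i cells, 30 h compound incubation at 37 C, washed cells imaged by laser-scanning cytometer to enumerate GFP-expressing objects of 20 to 120 um.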
# p53ts 32C kill: p53ts cell cytotoxicity, permissive temperature. H1299-p53A138V at 32C, ATP luminescence viability, 24 h. Potency, µM (doses to about 46.1 µM), inactives show at the top dose activity change, negative = cytotoxicity, hits mostly cytotoxic. 0.93% of 130,000 active. AID 924;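 note: potency is the fitted concentration of half-maximal effect; 0% = DMSO and -100% = full killing by reference compound; nearly all actives have a fitted effect of over 55% in size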
#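 Viability by ATPlite luminescence after 24 h compound treatment (up to 46 uM) at the permissive 32C. Cells are H1299 carrying p53 A138V. Scale runs from DMSO basal to 100 uM tamoxifen as full kill; AC50 from Hill fits.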
# UbGFP stabilizer: proteasome inhibitors stabilizing ubiquitin-GFP reporter. Potency, µM (highest dose often 45.9 µM), inactives show at the highest dose activation (GFP accumulation), most hits filed as activators. AID 526. Ubiquitin-GFP reporter cells, proteasome inhibition, GFP fluorescence; response scale: untreated = 0%, 10 µM MG-132 = 100%. 67,000 tested, under 10 active; active = well fitted activation curve with a large enough effect, not every such curve was filed as active; inconclusive = small, poorly fitted or top-dose-only effect, or another doubt; inactive = no such curve, though single readings can be large or run the other way; note: potency is the fitted concentration of half-maximal effect
#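 U2OS cells expressing ubiquitin(G76V)-GFP, seeded overnight in 0.5% FBS medium, then treated 4 hr at 37 C across 46 uM to 2.9 nM. GFP-positive cells counted by laser cytometry (488 ex/515 em); %activity scaled between basal and 10 uM MG-132.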
# p53ts 39C kill: cytotoxicity in p53ts cells at nonpermissive temperature; H1299-p53A138V viability at 39C, ATP luminescence, 24 h; Potency, µM (titrated, usually from 46.1 µM), for the others: at the highest dose activity change, negative = cell killing, hits mostly cytotoxic; 1.5% of 130,000 active; AID 902; note: potency is the fitted concentration of half-maximal effect; % is set by controls: 0 for no effect and ±100 for the full control effect; nearly all actives have a fitted effect of over 55% in size
# HBB splice mod: alters splicing of the hemoglobin beta chain | Potency, µM (highest dose often 46.1 µM), inactives show at the top dose activation, hits mostly activators | AID 925 | 0.06% of 65,000 active | HBB splicing reporter cell assay, activation; EGFP reporter with mutant IVS2-654 intron; response scale: normalised to 500 nM splice-correcting PNA; note: potency is the fitted concentration of half-maximal effect; 0% is about no effect
#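 Compounds were applied for 2 days to HeLa EGFP-654 cells, 500/well in Optimem with 2% FCS. The reporter's EGFP is disrupted by mis-splicing of beta-globin intron IVS2-654. Readout: summed well GFP fluorescence from 488 nm laser scanning; reference was 500 nM antisense […] 654 PNA.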
# * marks the source's active call; other numbers are inactive results; ? = inconclusive; . = not tested or not shown; ! = a repeat was not active; [ ] = remark or other dose. This is a sample that favours compounds with a hit; in the whole collection about 1.6% have one here. Unless noted, calls come from the whole dose curve; as a rule, active = well fitted curve in the direction sought with a large enough effect; inconclusive = small, poorly fitted or top-dose-only effect, or another doubt; inactive = no such curve, though single readings can be large; an effect the other way counts as inactive or inconclusive.
SMILES,Peg3 imprint,Epigenetic mod,p53ts 32C kill,UbGFP stabilizer,p53ts 39C kill,HBB splice mod
CCn1cc(SCC(=O)NCc2ccc3c(c2)OCO3)c2ccccc21,-90%,.,5µM*,4%,5µM*,0%
Cc1cc(NC(=O)c2cnc3c(-c4ccccc4)c(C)nn3c2C)ccc1Br,25%[10.9 µM],.,4%,.,-5%,.
CCSC1=NC2(CCN(C(=O)NC3CCCCC3)CC2)N=C1c1ccc(Cl)cc1,-9%[10.9 µM],.,2%,.,-10%,.
CCOc1ccc(NC(=O)c2cnc3sc(N4CCOCC4)nn3c2=O)cc1,-11%[10.9 µM],.,-6%,.,3%,.
CC(C)Oc1ccc(C(=O)Nc2nnc3n2CCS3)cc1,-69%[10.9 µM],.,?,.,13µM*,.
CN(C)c1ccc(NC(=O)CN2CCN(CC(=O)Nc3ccc(Br)cc3)CC2)cc1,-15%[10.9 µM],.,-3%,.,-34%,.
CCOc1ccc2oc(=O)cc(CN3CCN(C(=O)c4ccc(Cl)cc4)CC3)c2c1,15%[10.9 µM],.,13%,.,-3%,.
CCCOc1ccccc1C(=O)N1CCCCC1CCN1CCCCC1 (stereo unspecified),-10%[10.9 µM],.,-3%,.,22µM*,.
CCCOc1ccc(C(=O)Nc2cccc(NC(=O)c3ccc(Cl)cc3Cl)c2)cc1,-13%[10.9 µM],.,?,.,7.9µM*,.
Cc1nc2cc(NC(=O)NCc3ccc4c(c3)OCO4)ccc2o1,2%,0%,0%,-5%,-4%,0%
CCOc1ccc(N(CC)C(=O)c2cc3c(s2)-c2ccc(Cl)cc2SC3)cc1,-4%[10.9 µM],.,-11%,.,20µM*,.
CC(C)c1ccc(OCc2nc(-c3ccccn3)no2)c(Br)c1,-58%,0%,?,-1%,?,-2%[57.5 µM]
CCOc1ccccc1CNC(=O)c1cnc2sc(N3CCCCCC3)nn2c1=O,-6%[10.9 µM],.,-5%,.,-5%,.
CN(C)c1ccc(C(CNS(=O)(=O)c2ccc(F)cc2F)N2CCOCC2)cc1 (stereo unspecified),-7%[10.9 µM],.,-1%,.,-10%,.
CCOC(=O)c1cccc(NC(=O)c2cc(CN3CCOCC3)on2)c1,-9%[10.9 µM],.,-1%,.,-11%,.
Cc1ccc(NC(=O)Cn2cccc2)cc1C,-16%,0%,15%,-2%,-8%,0%
COC(=O)c1ccc(CSc2nc3ccncc3n2Cc2ccc(F)cc2)cc1,-11%[10.9 µM],.,-7%,.,-21%,.
Cc1cccc(OCCCCn2c(C3CC(=O)N(c4ccccc4Cl)C3)nc3ccccc32)c1 (stereo unspecified),-3%[10.9 µM],.,?,.,16µM*,.
CCc1nn(CC(=O)NCc2ccccc2)c(=O)c2cccn12,-16%[10.9 µM],.,-24%,.,20µM*,.
CCCc1cc(=O)[nH]c(SCc2nc(-c3ccccc3)no2)n1,4%[10.9 µM],.,41%,.,-23%,.
CCOC(=O)c1ccccc1NC(=O)CSc1ncc(CO)n1Cc1ccc(C)cc1,-11%[10.9 µM],.,-10%,.,-4%,.
COc1ccc(C(=O)Nc2nc3n(n2)C(c2ccc(F)cc2)C=C(c2ccc(Cl)cc2)N3)cc1 (stereo unspecified),-12%[10.9 µM],.,-4%,.,-7%,.
CCc1ccccc1NC(=O)c1ccc(CN2C(=O)CCn3nc(C)cc32)cc1,26%[10.9 µM],.,2%,.,42%,.
Cc1cccc(-c2nc(SCc3cc(=O)c4c(C)cc(C)cc4[nH]3)n[nH]2)c1,13%[10.9 µM],.,?,.,20µM*,.
Cc1ccc(C(CC(=O)NCC2(c3ccccc3)CCCC2)c2ccccc2)c(O)c1 (stereo unspecified),-5%[10.9 µM],.,-27%,.,16µM*,.
SMILES,Peg3 imprint,Epigenetic mod,p53ts 32C kill,UbGFP stabilizer,p53ts 39C kill,HBB splice mod
CC(=O)Nc1ccc(NC(=O)c2nc(S(=O)(=O)Cc3ccc(F)cc3)ncc2Cl)cc1,-37%[10.9 µM],.,-18%,.,10µM*,.
CCN(CC)CCNC(=O)c1cc2c(-c3ccc(Cl)cc3)nn(C)c2s1,-29%,.,-13%,-8%,-19%,0%
COc1ccc(C(=O)COC(=O)C(Cc2c[nH]c3ccccc23)NC(=O)c2ccc(C(C)(C)C)cc2)cc1 (stereo unspecified),-18%[10.9 µM],.,12%,.,14%,.
COC(=O)c1ccc(Cn2c(SCc3cccc(C)c3)nc3ccncc32)cc1,-10%[10.9 µM],.,25µM*,.,?,.
CCOc1ccccc1NC(=O)C1=C(C)Nc2ncnn2C1c1ccccn1 (stereo unspecified),-11%[10.9 µM],.,7%,.,-4%,.
COc1ccccc1CNc1nc(-c2ccccc2CN(C)C)nc2ccccc12,-19%,6%[9.22 µM],-8%,-3%,16µM*,-1%
COc1cc(Cl)c(C)cc1Nc1c2c(nc3ccccc13)CCC2,-19%[10.9 µM],.,?,.,2µM*,.
CCc1ccc(OCc2nc(-c3ccccn3)no2)c(Br)c1,-77%,-3%,16µM*,3%,10µM*,-1%
CC(C)(C)c1cc(Br)ccc1OCC(=O)Nc1ncn[nH]1,-12%,0%,12%,-8%,3%,-4%
Cc1ccc(NC(=O)c2ccc3c(c2)NC(=O)c2ccccc2S3)cc1,-23%[10.9 µM],.,-14%,.,?,.
CCOC(C)(C)C,5%,.,1%[1.84 µM],.,-2%,0%
Cc1cc(O)c(C(C)(C)C)cc1Sc1cc(C(C)(C)C)c(O)cc1C,-28%,.,12%[1.84 µM],.,16µM*,-1%
COc1ccc2nc(-c3cccc(N)c3)[nH]c2c1,.,.,7.9µM*,.,16µM*,.
Oc1ccc(O)cc1,10µM*,-2%,-2%,3%,12%,?
Cc1cc2nc(-c3ccc(NC(=O)C(C)C)cc3)oc2cc1C,-30%,-6%,10%,-10%,-6%,-1%[9.22 µM]
O=C1c2ccccc2C(=O)C1c1ccc2ccccc2n1,9%,-6%[20.6 µM],?,.,2.5µM*,-1%
N#CCC(=O)NCC1(c2ccccc2)CCCC1,?,-4%,3%,-4%,15%,0%
CNC(=O)CCc1nc(-c2ccc(C(C)(C)C)cc2)no1,-26%,0%,13µM*,4%,?,-1%[1.84 µM]
Cc1ccc(-c2nnc(SCC(=O)NC(C)(C)C)nc2-c2ccc(C)cc2)cc1,-13%[10.9 µM],.,?,.,?,.
Cc1ccc2nc(-c3cccc(NC(=O)CSc4ccc(Cl)cc4)c3)oc2c1,-52%[10.9 µM],.,13µM*,.,14%,.
Cc1cccc(NC(=O)CSc2ncc(-c3ccc(Br)cc3)[nH]2)c1,27%[10.9 µM],.,?,.,13µM*,.
O=C(Nc1cc(Cl)cc(Cl)c1)c1cc(S(=O)(=O)N2CCc3ccccc3C2)ccc1F,20%[10.9 µM],.,7%,.,?,.
Cc1ccc(CNCc2c(C(=O)O)n(Cc3ccc(C)cc3)c3cc(C)ccc23)cc1,-15%[10.9 µM],.,?,.,?,.
COc1cc2c(cc1NS(=O)(=O)c1cccc(C#N)c1)n(C)c(=O)n2C,-10%[10.9 µM],.,10%,.,-1%,.
O=C(c1cccc(Cl)c1)n1nc(-c2cccnc2)nc1NCc1ccccc1,-4%[10.9 µM],.,11%,.,7%,.

# Source: PubChem BioAssay (National Center for Advancing Translational Sciences (NCATS))
